According to PubChem BioAssay (Tox21):
A number with no mark means an inactive call. Results filed as inconclusive are left out. Entries that show only a call come without a potency. The source made the active and inactive calls. Unless noted, calls come from the whole dose curve.

Assays:
[1] = Nuclear factor erythroid 2-related factor 2/antioxidant responsive element (Nrf2/ARE) small molecule agonists: qHTS cell viability counter screen in human keratinocytes (AID 1919968; active = well fitted curve in the direction sought with a large enough effect in the repeat runs; an effect the other way counts as inactive or inconclusive; note: nearly all actives have a fitted effect of over 55% in size; note: potency is the fitted concentration of half-maximal effect)
How it was run: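 Cells of the KeratinoSens line were plated at 1,500 per well and left for 5 h before compound transfer from DMSO stocks. After a 23 h incubation (37 C, 5% CO2), CellTiter-Fluor was added. Signal was taken as fluorescence intensity 1 h later.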

[2] = target: Gonadotropin-releasing hormone receptor (Homo sapiens) (UniProt P30968); assay: Human gonadotropin-releasing hormone receptor (GnRHR) small molecule agonists, calcium flux assay in GnRHR-HEK293 cells (AID 1920063); note: nearly all actives have a fitted effect of over 35% in size
Sequence of Gonadotropin-releasing hormone receptor (Homo sapiens) (P30968 whole entry, looked up): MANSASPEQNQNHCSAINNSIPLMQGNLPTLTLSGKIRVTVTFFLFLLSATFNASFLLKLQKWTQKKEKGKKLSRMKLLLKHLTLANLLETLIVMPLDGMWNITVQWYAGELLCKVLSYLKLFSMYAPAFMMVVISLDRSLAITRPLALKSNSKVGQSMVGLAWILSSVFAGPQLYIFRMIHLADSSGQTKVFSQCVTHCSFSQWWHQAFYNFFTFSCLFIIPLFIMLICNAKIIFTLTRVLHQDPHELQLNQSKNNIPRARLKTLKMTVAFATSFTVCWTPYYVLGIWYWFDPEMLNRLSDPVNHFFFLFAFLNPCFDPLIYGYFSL
How it was run: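 Compounds dissolved in DMSO are pin-transferred onto dye-loaded GnRHR-HEK293 cells, which were seeded 18 h before at 37 C/5% CO2. Calcium signal is read as fluorescence intensity at 1 s intervals for 3 min.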

[3] = target: KiSS-1 receptor (Homo sapiens) (UniProt Q969F8); assay: Human kisspeptin (KISS1R) small molecule agonists, calcium flux assay in KISS1R-HEK293 cells (AID 1920064; active = well fitted curve in the direction sought with a large enough effect in the repeat runs; an effect the other way counts as inactive or inconclusive)
Sequence of KiSS-1 receptor (Homo sapiens) (Q969F8 whole entry, looked up): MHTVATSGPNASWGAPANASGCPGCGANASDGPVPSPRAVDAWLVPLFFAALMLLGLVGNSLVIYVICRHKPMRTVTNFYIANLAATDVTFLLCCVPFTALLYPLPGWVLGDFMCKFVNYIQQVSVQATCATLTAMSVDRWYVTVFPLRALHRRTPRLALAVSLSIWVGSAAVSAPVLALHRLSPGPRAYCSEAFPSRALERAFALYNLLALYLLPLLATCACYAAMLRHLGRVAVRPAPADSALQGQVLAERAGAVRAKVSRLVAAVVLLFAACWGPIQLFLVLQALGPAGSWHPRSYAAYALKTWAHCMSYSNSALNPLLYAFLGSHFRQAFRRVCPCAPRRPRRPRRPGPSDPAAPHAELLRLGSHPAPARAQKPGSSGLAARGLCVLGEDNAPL
How it was run: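 Cell line: HEK293, stable human KISS1R. Dye loading 1 h at 37 C after 18 h culture. Read: kinetic fluorescence, 480/540 nm, 3 min at 1 s intervals.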

[4] = G protein-coupled receptor (GPCR) small molecule agonists, calcium flux assay: HEK293 wild type cell line counter screen (AID 1920065)
How it was run: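 Tox21 10K compounds, 15 concentrations each in triplicate, pin-transferred in DMSO onto dye-loaded cells; kinetic read at 480/540 nm for 3 min, 1 s intervals.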

[5] = p53 small molecule agonists, cell-based qHTS assay with human liver microsomes (AID 1963577);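 note: p53 response element beta-lactamase reporter cells with liver microsomes plus NADPH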
How it was run: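 16 h, 37 C exposure of p53RE-bla cells to compounds with human liver microsomes and NADPH (0.5 mg/mL final each); detection via LiveBLAzer mixture, 2 h dark at room temperature.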

[6] = p53 small molecule agonists, cell-based qHTS assay with human liver microsomes: qHTS cell viability counter screen (AID 1963579); note: nearly all actives have a fitted effect of over 45% in size; note: potency is the fitted concentration of half-maximal effect
How it was run: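 In this multiplexed counter screen, the reporter plates were subsequently treated with CellTiter-Glo so that cell viability, reflected by luminescence, could be recorded for p53RE-bla cells dosed 16 h with compounds under microsomal activation (HLM and NADPH).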

[7] = p53 small molecule agonists, cell-based qHTS assay with rat liver microsomes: qHTS cell viability counter screen (AID 1963580); note: nearly all actives have a fitted effect of over 45% in size
How it was run: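 Cytotoxicity counter screen: intracellular ATP read by CellTiter-Glo luminescence in the p53 reporter wells. HCT-116 p53RE-bla cells were treated for 16 h at 37 C alongside rat liver microsomes and NADPH, each 0.5 mg/mL final.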

[8] = target: 5-hydroxytryptamine receptor 2A (Homo sapiens) (UniProt P28223); assay: 5-hydroxytryptamine receptor 2A (HTR2A) small molecule antagonists, cell-based qHTS assay (AID 1963586); note: nearly all actives have a fitted effect of over 45% in size
Sequence of 5-hydroxytryptamine receptor 2A (Homo sapiens) (P28223 whole entry, looked up): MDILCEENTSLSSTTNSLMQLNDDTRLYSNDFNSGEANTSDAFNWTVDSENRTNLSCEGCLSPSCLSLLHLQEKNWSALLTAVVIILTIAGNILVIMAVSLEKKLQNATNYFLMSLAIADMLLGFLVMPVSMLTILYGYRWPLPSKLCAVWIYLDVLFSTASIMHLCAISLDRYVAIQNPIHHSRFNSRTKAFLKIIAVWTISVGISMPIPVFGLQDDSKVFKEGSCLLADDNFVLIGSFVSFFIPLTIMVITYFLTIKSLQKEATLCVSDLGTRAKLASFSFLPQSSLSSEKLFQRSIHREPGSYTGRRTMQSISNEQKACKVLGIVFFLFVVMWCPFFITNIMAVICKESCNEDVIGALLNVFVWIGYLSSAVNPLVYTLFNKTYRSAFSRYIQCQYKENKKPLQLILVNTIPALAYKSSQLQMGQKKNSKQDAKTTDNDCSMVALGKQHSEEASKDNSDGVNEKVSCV
How it was run: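 CHO cells stably expressing human HTR2A were plated for 18 h at 37 C, then loaded with calcium dye for 1 h. Compounds were preincubated 5 min at room temperature before DOI (4 nM solution) was added. Kinetic fluorescence was read for 3 min.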

[9] = target: 5-hydroxytryptamine receptor 2A (Homo sapiens) (UniProt P28223); assay: 5-hydroxytryptamine receptor 2A (HTR2A) small molecule agonists, cell-based qHTS assay (AID 1963587); note: nearly all actives have a fitted effect of over 30% in size
How it was run: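 Kinetic calcium-flux fluorescence (2 min, 1 sec intervals) after compound addition in agonist mode. HTR2A-CHO cells were cultured 18 h, then dye-loaded 1 h at 37 C.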

[10] = target: Muscarinic acetylcholine receptor M1 (Homo sapiens) (UniProt P11229); assay: Cholinergic receptor muscarinic 1 (CHRM1) small molecule antagonists, cell-based qHTS assay (AID 1963588); note: nearly all actives have a fitted effect of over 40% in size
Sequence of Muscarinic acetylcholine receptor M1 (Homo sapiens) (P11229 whole entry, looked up): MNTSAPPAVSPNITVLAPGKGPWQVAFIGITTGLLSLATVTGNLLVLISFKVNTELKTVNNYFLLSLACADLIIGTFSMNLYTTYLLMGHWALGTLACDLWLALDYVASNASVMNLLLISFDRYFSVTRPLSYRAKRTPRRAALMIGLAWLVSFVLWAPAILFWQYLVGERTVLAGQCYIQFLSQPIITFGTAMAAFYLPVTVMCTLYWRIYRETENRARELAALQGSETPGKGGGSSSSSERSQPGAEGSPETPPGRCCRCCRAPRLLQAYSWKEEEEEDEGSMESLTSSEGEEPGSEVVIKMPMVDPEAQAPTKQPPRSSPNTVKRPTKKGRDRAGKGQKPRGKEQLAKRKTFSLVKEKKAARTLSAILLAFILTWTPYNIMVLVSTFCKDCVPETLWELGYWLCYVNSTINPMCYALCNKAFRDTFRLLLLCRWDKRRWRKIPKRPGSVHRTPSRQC
How it was run: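 Compounds were tested at 15 concentrations in three independent runs. Dye-loaded CHRM1-CHO cells were exposed 5 min at room temperature before stimulation by acetylcholine added at 50nM. Intracellular calcium was read kinetically on FDSS for 3 min.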

[11] = target: Muscarinic acetylcholine receptor M1 (Homo sapiens) (UniProt P11229); assay: Cholinergic receptor muscarinic 1 (CHRM1) small molecule agonists, cell-based qHTS assay (AID 1963589); note: nearly all actives have a fitted effect of over 35% in size
How it was run: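 Homogeneous fluorescence calcium flux, agonist mode. Human M1-expressing CHO cells; compound dosed at 15 concentrations, three independent runs; signal sampled every 1 sec.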

[12] = cAMP Responsive Elements (CRE) small molecule antagonists, cell-based qHTS assay (AID 1963591; active = well fitted inhibition curve with a large enough effect in the signal ratio in the repeat runs, not every such curve was filed as active; the % refers to the signal ratio; note: potency is the fitted concentration of half-maximal effect)
How it was run: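 First, CRE-bla HEK293T cells settled 18 h at 37 C. Next, compound and 0.25 uM final NKH477 were applied for 3 h. Last, LiveBLAzer B/G substrate was loaded for 2 h at room temperature.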

[13] = target: Beta-2 adrenergic receptor (Homo sapiens) (UniProt P07550); assay: Adrenergic beta2 receptor (ADRB2) small molecule antagonists, cell-based qHTS assay (AID 1963592); note: series mostly up to about 92 µM; nearly all actives have a fitted effect of over 50% in size
Sequence of Beta-2 adrenergic receptor (Homo sapiens) (P07550 whole entry, looked up): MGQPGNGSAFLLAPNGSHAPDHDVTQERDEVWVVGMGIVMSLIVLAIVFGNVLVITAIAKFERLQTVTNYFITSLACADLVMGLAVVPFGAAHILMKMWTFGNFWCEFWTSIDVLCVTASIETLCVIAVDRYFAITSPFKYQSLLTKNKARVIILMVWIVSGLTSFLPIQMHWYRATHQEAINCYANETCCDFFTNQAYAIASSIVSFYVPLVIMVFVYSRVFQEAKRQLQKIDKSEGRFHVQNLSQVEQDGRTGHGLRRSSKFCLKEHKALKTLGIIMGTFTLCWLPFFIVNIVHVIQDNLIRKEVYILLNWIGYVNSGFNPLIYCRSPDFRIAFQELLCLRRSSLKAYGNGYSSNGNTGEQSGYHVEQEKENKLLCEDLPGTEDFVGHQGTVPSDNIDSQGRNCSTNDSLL
How it was run: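 Assay format: CHO-ADRB2 cells, 18-20hr seeding at 37C/5% CO2, then compound plus 1nM isoproterenol agonist mix for 0.5hr RT. Homogeneous time-resolved fluorescence cAMP detection after 1hr, expressed as 665/615 nm ratio.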

[14] = target: Beta-2 adrenergic receptor (Homo sapiens) (UniProt P07550); assay: Adrenergic beta2 receptor (ADRB2) small molecule agonists, cell-based qHTS assay (AID 1963593);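 note: CHO cells stably overexpressing human ADRB2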
How it was run: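 CHO cells stably over-expressing ADRB2 were plated overnight at 37C, then dosed with compounds plus a stimulation mix containing 100uM IBMX and 25uM Ro-20-1724 for 0.5hr at room temperature. cAMP was measured by HTRF competition, 1hr.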

[15] = target: D(2) dopamine receptor (Homo sapiens) (UniProt P14416); assay: Dopamine D2 receptor (DRD2) small molecule agonists, cell-based qHTS assay (AID 1963594); note: nearly all actives have a fitted effect of over 35% in size
Sequence of D(2) dopamine receptor (Homo sapiens) (P14416 whole entry, looked up): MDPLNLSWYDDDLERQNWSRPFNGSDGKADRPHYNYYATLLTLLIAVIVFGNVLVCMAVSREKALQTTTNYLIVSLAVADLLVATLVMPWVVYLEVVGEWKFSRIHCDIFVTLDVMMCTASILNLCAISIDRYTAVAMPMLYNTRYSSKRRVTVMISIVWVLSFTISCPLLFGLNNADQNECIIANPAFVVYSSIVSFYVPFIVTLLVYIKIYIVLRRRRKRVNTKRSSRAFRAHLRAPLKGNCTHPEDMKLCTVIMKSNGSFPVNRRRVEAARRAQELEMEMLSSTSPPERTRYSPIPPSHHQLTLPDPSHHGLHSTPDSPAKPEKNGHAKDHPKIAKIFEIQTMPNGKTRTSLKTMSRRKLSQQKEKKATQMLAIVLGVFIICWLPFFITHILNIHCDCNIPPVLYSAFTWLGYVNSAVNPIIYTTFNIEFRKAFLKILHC
How it was run: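 cAMP accumulation in DRD2-HEK293 cells measured by HTRF after 1 h detection; compounds added 10 min before NKH477 (200nM […]) forskolin-analogue stimulation, 30 min at room temperature, with Ro20-1724 present at 0.1 mM final.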

[16] = target: D(2) dopamine receptor (Homo sapiens) (UniProt P14416); assay: Dopamine D2 receptor (DRD2) small molecule antagonists, cell-based qHTS assay (AID 1963595; active = well fitted inhibition curve with a large enough effect in the signal ratio in the repeat runs, with a control signal flat; the % refers to the signal ratio)
How it was run: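 HEK293 cells stably expressing DRD2 were preincubated with 0.1 mM Ro20-1724, then with compound for 10 min at room temperature. Cells were stimulated with 200 nM NKH477 plus 12 nM quinpirole for 30 min, and cAMP was read by HTRF.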

[17] = p53 small molecule agonists, cell-based qHTS assay (AID 1963582; active = well fitted activation curve with a large enough effect in the signal ratio in the repeat runs, not every such curve was filed as active; the % refers to the signal ratio)
How it was run: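 16 h compound exposure (37 C) of p53 response element–bla cells, preceded by 5 h recovery at 37 C/5% CO2; read-out via LiveBLAzer B/G FRET substrate, 2 h RT, fluorescence intensity.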

[18] = cAMP Responsive Elements (CRE) small molecule agonists, cell-based qHTS assay (AID 1963590)
How it was run: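 HEK 293T cells stably bearing CRE-bla were plated at 2,000 cells per well and rested 18 h. Compounds, positive controls or DMSO were added for 3 h at 37 C. LiveBLAzer B/G substrate was then loaded for 2 h at room temperature.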

[19] = p53 small molecule agonists, cell-based qHTS assay with rat liver microsomes (AID 1963578)
How it was run: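 With rat liver microsomes and NADPH present (0.5 mg/mL final each), p53RE-bla cells are treated with compound for 16 h at 37 C. LiveBLAzer detection mixture is then applied for 2 h at room temperature in the dark.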

[20] = p53 small molecule agonists, cell-based qHTS assay: qHTS cell viability counter screen (AID 1963581); note: nearly all actives have a fitted effect of over 45% in size
How it was run: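 ATP content measured by luminescence in HCT-116 p53RE-bla cells treated 16 h at 37 C, same wells as the reporter screen.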

Row | Structure (SMILES) | Potency [1] | Potency [2] | Potency [3] | Potency [4] | Potency [5] | Potency [6] | Potency [7] | Potency [8] | Potency [9] | Potency [10] | Potency [11] | Potency [12] | Potency [13] | Potency [14] | Potency [15] | Potency [16] | Potency [17] | Potency [18] | Potency [19] | Potency [20]
1 | CCOC(=O)/C=C(C)/C=C/C=C(C)/C=C/c1c(C)cc(OC)c(C)c1C | inactive | inactive | inactive | inactive | inactive | inactive | inactive | inactive | inactive | inactive | inactive | inactive | inactive | inactive | inactive | inactive | – | – | – | –
2 | COc1ccc(NC(=O)CC(C)=O)cc1 | inactive | inactive | inactive | inactive | inactive | inactive | – | inactive | inactive | inactive | inactive | inactive | inactive | inactive | inactive | inactive | inactive | inactive | – | –
3 | CC(C)C=O | inactive | inactive | inactive | inactive | – | inactive | inactive | – | inactive | inactive | inactive | inactive | inactive | inactive | inactive | inactive | inactive | inactive | inactive | inactive
4 | NC(=O)Nc1nc2ccccc2[nH]1 | inactive | inactive | inactive | inactive | – | inactive | inactive | inactive | inactive | inactive | inactive | inactive | – | – | inactive | inactive | inactive | inactive | inactive | inactive
5 | O=C(Cl)c1cc(C(=O)Cl)cc(C(=O)Cl)c1 | inactive | inactive | inactive | inactive | – | inactive | inactive | inactive | inactive | inactive | inactive | – | inactive | – | inactive | inactive | inactive | – | inactive | inactive
6 | Oc1ccc(C2(c3ccc(O)c(C4CCCCC4)c3)CCCCC2)cc1C1CCCCC1 | 12.2 µM (active) | inactive | inactive | inactive | inactive | 20.4 µM (active) | inactive | inactive | inactive | inactive | inactive | 21.7 µM (active) | inactive | – | inactive | inactive | – | – | – | –
7 | CC(C)CCOC(=O)/C=C/c1ccccc1 | inactive | inactive | inactive | inactive | inactive | inactive | inactive | inactive | inactive | inactive | inactive | inactive | inactive | inactive | inactive | inactive | inactive | inactive | – | inactive
